Consider 25 molecules from PubChem BioAssay.

A short description of assay [1]: liver-stage malaria parasite load reduction – cell-based, known kinase inhibitor set, luminescence, hepatoma host viability (AID 624392).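 Also: infected cells incubated roughly two days before readout.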 Particulars: Plasmodium liver stage in hepatoma cells, luciferase luminescence, concentration not given here; liver cell % of control: measured here: host liver cell viability; parasite % of control: stronger effect = lower value.
For assay [2], the system named is Hepatitis C virus NS3 helicase. Briefly: blockers of NS3h binding to DNA – biochemical, fluorescence polarization, NIH Clinical Collection, primary screen (AID 743270). Conditions: NS3 helicase binding to Cy5-dT15 DNA, stronger effect = higher value, concentration not given here. (Polarisation of emitted light reports the rotation of a fluorescent probe.)
In assay [3] the target is Single-stranded DNA-binding protein (Escherichia coli (strain K12)) (UniProt P0AGE0). Briefly: SSB-ssDNA binding inhibitors – biochemical, fluorescence polarization, NIH Clinical Collection, counter-screen for HCV NS3 helicase inhibitor project (AID 743271; in the data active = inhibition above about 28%). Conditions: E. coli SSB-DNA binding, stronger effect = higher value, concentration not given here.
Assay [4] can be described thus: compounds distorting NS3 helicase fluorescence signal – biochemical, NIH Clinical Collection, artefact control for HCV NS3 helicase inhibitor project (AID 743272).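 Also: HCV NS3 helicase with a Cy5 labelled single stranded DNA probe.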 Particulars: fluorescence interference counterscreen, HCV NS3 helicase assay; stronger effect = lower value. A general note: The purpose of a counterscreen is to sort out artefacts and off-target activity.
For assay [5], the system named is Hepatitis C virus NS3 helicase. Briefly: blockers of NS3h binding to ssDNA – biochemical, fluorescence polarization, LOPAC1280 library, primary screen (AID 687035; in the data active = inhibition above about 37%). Particulars: Purified HCV NS3 helicase, Cy5-dT15 ssDNA binding fluorescence polarization; stronger effect = higher value; concentration not given here.
Assay [6] can be described thus: compounds altering Cy5-DNA-NS3h complex signal – biochemical, LOPAC1280, artefact control for HCV NS3 helicase inhibitor project (AID 687037). Conditions: Cy5-DNA-NS3h complex fluorescence interference counterscreen.
Assay [7] can be described thus: signal quenchers or enhancers, Cy5 substrate/SSB – biochemical, NIH Clinical Collection, E. coli SSB, artefact control for HCV NS3 helicase inhibitor project (AID 743268). Conditions: Cy5-oligo bound E. coli SSB, fluorescence interference.

What is called inhibition is the relative decrease from the control value, in per cent.

Active and inactive are the calls of the source. Unless noted, no rule for the calls is given here.

For the molecule `CCC(CO)Nc1nc(Nc2cccc(Cl)c2)c2ncn(C(C)C)c2n1` (stereo not given), in assay [1], the liver cell % of control stood at 90.3% and the parasite % of control is 477% (inactive).
Consider `O=C(O)COCCN1CCN([C@@H](c2ccccc2)c2ccc(Cl)cc2)CC1`, for which the inhibition in assay [2] is -1.98% (inactive); in assay [3], -1.64% (inactive). Besides, in assay [4], the fluorescence ratio is 0.95 (inactive).
With `CO/N=C(/C(=O)N[C@@H]1C(=O)N2C(C(=O)O)=C(CSc3nc(=O)c(O)nn3C)CSC12)c1csc(N)n1` (stereo not given in full), in assay [5], the inhibition is -2% (inactive). Further, the fluorescence ratio (interference) in assay [6] is 1 (inactive).
As for `CCN1CCN(Cc2ccc(NC(=O)c3cc(NC(=O)c4cncc(-c5ccc(C#N)cc5)c4)cc(OC)c3)cc2C(F)(F)F)CC1`, in assay [1], the liver cell % of control turned out to be 77.4% and the parasite % of control is 95.5% (inactive).
With `O=C1CN(/N=C\c2ccc(-c3ccc([N+](=O)[O-])cc3)o2)C(=O)N1`, the inhibition in assay [5] was -3% (inactive). Further, the fluorescence ratio (interference) in assay [6] is 1 (inactive).
Consider `CC(C)C(CO)N(Cc1cccc(F)c1)c1nc(Nc2cccc(Cl)c2)c2ncn(C(C)C)c2n1` (stereo not given), for which, in assay [1], the liver cell % of control turned out to be 91.9% and the parasite % of control was 62.1% (inactive).
For the molecule `CO[C@H]1C=CO[C@@]2(C)Oc3c(C)c(O)c4c(O)c(c(/C=N/N5CCN(C6CCCC6)CC5)c(O)c4c3C2=O)NC(=O)C(C)=CC=C[C@H](C)[C@H](O)[C@@H](C)[C@@H](O)[C@@H](C)[C@H](OC(C)=O)[C@@H]1C`, the fluorescence ratio in assay [7] is 1.02 (inactive); in assay [4], 1.01 (inactive). For the same molecule, the values for the inhibition in assay [2] and in assay [3] were -3.56% (inactive) and 9.91% (inactive), respectively.
As for `CC(C)n1cnc2c(NCc3ccc(S(N)(=O)=O)cc3)nc(NCc3ccc(S(N)(=O)=O)cc3)nc21`, in assay [1], the liver cell % of control was determined as 102% and the parasite % of control was 108% (inactive).
With `C=CCc1cccc(/C=N\NC(=O)CN2CCN(Cc3ccccc3)CC2)c1O`, the inhibition in assay [5] is 1% (inactive). Also, the fluorescence ratio (interference) in assay [6] was 0.9 (inactive).
Regarding `CCN1CCN(Cc2ccc(NC(=O)c3cc(NC(=O)c4cc5cccc(OC)c5o4)cc(OC)c3)cc2C(F)(F)F)CC1`, in assay [1], the liver cell % of control worked out at 93.7% and the parasite % of control was 89.9% (inactive).
For the molecule `C=CC(=O)Nc1ccc(Nc2nc(NC3CCC(N(C)C)CC3)nc3c2ncn3C(C)C)cc1` (stereo not given), in assay [1], the liver cell % of control was found to be 57.1% and the parasite % of control is 6.69% (inactive).
Consider `CC(=O)/C(C)=N\O`, for which the inhibition in assay [5] is -1% (inactive). Besides, the fluorescence ratio (interference) in assay [6] is 1.1 (inactive).
For `Cc1ccc2nc(CN(CCN(Cc3nc4ccc(C)cc4[nH]3)Cc3nc4ccc(C)cc4[nH]3)Cc3nc4ccc(C)cc4[nH]3)[nH]c2c1` the same measures were 0% (inactive) and 1 (inactive).
In the case of `COc1cc(NC(=O)c2csc(N)n2)cc(C(=O)Nc2cccc(C(F)(F)F)c2)c1`, in assay [1], the liver cell % of control worked out at 88.9% and the parasite % of control was 39.6% (inactive).
For the molecule `CCN1CCN(Cc2ccc(NC(=O)c3ccc(C)c(NC(=O)C(=O)c4c[nH]c5ccccc45)c3)cc2C(F)(F)F)CC1`, in assay [1], the liver cell % of control turned out to be 69.8% and the parasite % of control is 99.9% (inactive).
With `CCOC(=O)N1CCN(/[N+]([O-])=N\Oc2ccc([N+](=O)[O-])cc2[N+](=O)[O-])CC1`, the inhibition in assay [5] is -3% (inactive). Moreover, the fluorescence ratio (interference) in assay [6] was 1.1 (inactive).
Regarding `COc1cc(NC(=O)c2cc3cccc(OC)c3o2)cc(C(=O)Nc2cccc(C(F)(F)F)c2)c1`, in assay [1], the liver cell % of control was 95.6% and the parasite % of control is 62.8% (inactive).
For `NC(=O)c1cccc(-c2cc(Oc3ccc(OC(F)(F)F)cc3)ncn2)c1` the same measures were 101% and 113% (inactive).
As for `C=CC(=O)Nc1cccc(N2C(=O)N(c3cc(OC)cc(OC)c3)Cc3cnc(NCCCCN(CC)CC)nc32)c1`, in assay [1], the liver cell % of control is 102% and the parasite % of control was 107% (inactive).
The matching figures for `COc1cc(C(=O)NC2CCN(C)CC2)ccc1Nc1ncc2c(n1)N(C1CCCCC1)CCC(=O)N2C`: 81.9% and 520% (inactive).
The matching figures for `Cc1ccc(C(=O)Nc2cccc(C(F)(F)F)c2)cc1Nc1ccccn1`: 95% and 54.6% (inactive).
Take `CO[C@H]1C=CO[C@@]2(C)Oc3c(C)c(O)c4c(O)c(c5c(c4c3C2=O)=NC2(CCN(CC(C)C)CC2)N=5)NC(=O)C(C)=CC=C[C@H](C)[C@H](O)[C@@H](C)[C@@H](O)[C@@H](C)[C@H](OC(C)=O)[C@@H]1C`: the fluorescence ratio in assay [7] and in assay [4] was 0.96 (inactive) throughout. Moreover, the inhibition is -2.77% (inactive) in assay [2] and 1.44% (inactive) in assay [3].
As to `CC(C)ON([C@@H](C(=O)NO)C(C)C)S(=O)(=O)c1ccc(-c2ccccc2)cc1`, in assay [5], the inhibition is -1% (inactive). Also, in assay [6], the fluorescence ratio (interference) is 0.9 (inactive).
The matching figures for `COCCCC/C(=N/OCCN)c1ccc(C(F)(F)F)cc1`: -1% (inactive) and 1 (inactive).
In the case of `O=C(Nc1ccc(-c2csc(Nc3ccc(Cl)cc3)n2)cc1)c1cc([N+](=O)[O-])cc(C(F)(F)F)c1`, in assay [1], the liver cell % of control is 106% and the parasite % of control was 97.2% (inactive).
